# Source: PMC4336329 (PLoS ONE, 2015)
# Hit rate of the full screen: of about 310,000 compounds, about 14,000 (4.5%) showed an effect of 50% or more. Effects have a minus sign here. Many of the other results were omitted from the sample, so strong results are more common in it than they were.
# Target: human ether-à-go-go-related gene (hERG) potassium channel (human, UniProt Q12809)
# Assay: primary screen, population patch clamp on CHO cells stably expressing hERG; higher = less effect of the substance
# 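Further: peak tail current of the secondary pulse compared with the same well before compound.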
# Sequence of human ether-à-go-go-related gene (hERG) potassium channel (Q12809 whole entry, looked up): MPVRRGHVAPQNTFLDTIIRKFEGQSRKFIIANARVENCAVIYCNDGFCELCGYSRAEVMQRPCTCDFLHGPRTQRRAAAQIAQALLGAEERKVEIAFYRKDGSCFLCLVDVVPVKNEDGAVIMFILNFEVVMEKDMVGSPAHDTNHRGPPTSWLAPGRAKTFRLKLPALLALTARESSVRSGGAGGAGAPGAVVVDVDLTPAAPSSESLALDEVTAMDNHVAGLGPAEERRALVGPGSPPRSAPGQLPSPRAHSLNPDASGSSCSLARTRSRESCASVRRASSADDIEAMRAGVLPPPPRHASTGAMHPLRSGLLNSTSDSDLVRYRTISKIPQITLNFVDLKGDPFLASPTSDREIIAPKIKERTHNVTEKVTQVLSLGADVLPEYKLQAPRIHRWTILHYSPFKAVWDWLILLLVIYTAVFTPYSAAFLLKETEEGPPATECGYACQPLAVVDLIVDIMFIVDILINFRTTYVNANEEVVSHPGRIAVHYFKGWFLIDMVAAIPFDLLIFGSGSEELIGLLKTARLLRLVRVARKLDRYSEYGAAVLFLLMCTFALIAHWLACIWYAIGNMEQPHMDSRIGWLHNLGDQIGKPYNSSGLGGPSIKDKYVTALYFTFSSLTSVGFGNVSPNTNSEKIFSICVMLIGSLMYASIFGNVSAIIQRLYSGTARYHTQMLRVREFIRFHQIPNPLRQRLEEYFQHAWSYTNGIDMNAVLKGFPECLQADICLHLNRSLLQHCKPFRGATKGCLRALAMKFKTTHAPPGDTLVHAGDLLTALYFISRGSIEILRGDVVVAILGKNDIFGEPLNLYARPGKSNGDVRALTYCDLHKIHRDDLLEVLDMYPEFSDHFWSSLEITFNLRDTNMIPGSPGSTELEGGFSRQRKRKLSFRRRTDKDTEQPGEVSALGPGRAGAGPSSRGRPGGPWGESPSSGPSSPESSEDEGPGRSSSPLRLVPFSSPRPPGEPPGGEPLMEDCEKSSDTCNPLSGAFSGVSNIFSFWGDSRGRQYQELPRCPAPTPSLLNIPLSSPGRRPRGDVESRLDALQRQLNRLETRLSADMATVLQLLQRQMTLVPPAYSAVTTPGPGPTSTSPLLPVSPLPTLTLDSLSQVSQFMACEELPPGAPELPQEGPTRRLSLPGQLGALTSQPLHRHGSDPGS
row,SMILES,"hERG current change (%, negative = inhibition) at 10uM"
1,NC12CC3CC(C1)CC(CO)(C3)O2,8.54%
2,O=C(Cc1ccc(Cl)cc1)Nc1ccccc1N1CCOCC1,5.94%
3,O=C(NC(=S)Nc1ccc(S(=O)(=O)N2CCCC2)cc1)C1CC1,-29.8%
4,O=C(CSc1nc2ccccc2nc1SCC(=O)N1CCOCC1)N1CCOCC1,-5.85%
5,O=C(N/N=C/c1cc([N+](=O)[O-])c(N2CCOCC2)cc1N1CCOCC1)c1cccnc1,-22.4%
6,CSc1ncc(Cl)c(C(=O)Nc2ccccc2C)n1,6.48%
7,CC(C)CNC(=O)/C(C#N)=C1\N=C(NC(=O)c2ccco2)c2ccccc21,-60.4%
8,Cc1nn(C)cc1C(C)Nc1nc2nonc2nc1N1CCCCC1 (centres unmarked),0.196%
9,CCCCNS(=O)(=O)c1ccc(NC(=O)C2CCCO2)cc1 (centres unmarked),-8.88%
10,C=CCOc1ccccc1CN1CCC(n2nccc2NC(=O)C2CCOC2)CC1 (centres unmarked),-21.5%
11,Cc1cccc(OCC(=O)N2CCN(Cc3ccncc3)CC2)c1.O=C(O)C(=O)O,8.94%
12,CC(C)n1cc(CN2CCCC(C(=O)Nc3ccccc3Oc3cccnc3)C2)cn1 (centres unmarked),-42.4%
13,O=c1[nH]c2ccc(Cl)cc2c(O)c1Cc1ccccc1,12.6%
14,Cc1ccc2nc(-c3ccccc3)cc(C(=O)NCCCn3ccnc3)c2c1,-40.7%
15,O=C(ONC1=NCCCCC1)c1ccc([N+](=O)[O-])cc1,-5.87%
16,CCOc1ccc(/C=C2/SC(=S)N(n3c(C)ccc3C)C2=O)cc1,8.78%
17,O=S(=O)(c1cccs1)N1CCN(c2ccnc3cc(Cl)ccc23)CC1,-68.4%
18,CCOc1ccccc1NC(=O)NCc1ccc2c(c1)OCO2,22.4%
19,COc1ccccc1C(=O)O/N=C(/c1ccncc1)c1ccc([N+](=O)[O-])cc1,-67.9%
20,COCC(C)N1CCC(Oc2ccc(C(=O)NCc3ccccn3)cc2)CC1 (centres unmarked),13.1%
21,Cc1cc(C)c2c(CN3CCOCC3)cc(=O)oc2c1,-7.28%
22,O=C(NCc1ccc(Cl)cc1)C1CCN(c2cnccn2)CC1,-59.9%
23,CN1CCN(C2=C(Cl)C(=O)N(c3ccc(Cl)c(Cl)c3)C2=O)CC1,14.1%

row,SMILES,"hERG current change (%, negative = inhibition) at 10uM"
1,O=C1NC(=Nc2ccccc2)S/C1=C/c1cccnc1,15.9%
2,Cc1cc(C)cc(NC(=O)CSc2nc3c(oc4ccccc43)c(=O)n2-c2ccccc2)c1,-11.1%
3,COc1ccccc1C(=O)Nc1ccc2c(c1)CCCN2C(=O)c1ccccc1,-39.8%
4,N#Cc1ccc(CN2CCN(C(=O)c3cccc(S(=O)(=O)N4CCCCCC4)c3)CC2)cc1,-75.8%
5,CCc1cccc(OCCCn2ccnc2)c1.O=C(O)C(=O)O,-25.7%
6,Cc1ccsc1S(=O)(=O)N1CCCC(CCC(=O)NCc2ccccc2F)C1 (centres unmarked),5.38%
7,CC(C)(C)c1cc(=O)[nH]c(SCc2ccccc2)n1,17.3%
8,O=C(CSc1nc2ccccc2[nH]1)N1CCN(c2ccc(F)cc2)CC1,-55.6%
9,CC(C)c1ccccc1OCC(=O)NCC(c1cccs1)N1CCOCC1 (centres unmarked),-50.2%
10,COc1ccccc1C1CCN(Cc2cccc3ccccc23)CC1,-13.9%
11,COc1ccc(C(c2nnnn2Cc2cccs2)N2CCN(c3ccc(F)cc3)CC2)cc1OC (centres unmarked),-69.4%
12,CC1CN(S(=O)(=O)c2cccc(C(=O)N(CCc3ccccc3)Cc3ccccc3)c2)CC(C)O1 (centres unmarked),-7%
13,N#Cc1ccc(-c2nc3ccccc3nc2-c2ccccc2)cc1C#N,21.7%
14,O=C(COc1ccccc1)N1CCCC1,15.6%
15,CCc1ccc(C(=O)NNC(=O)CCc2nc3ccccc3c(=O)[nH]2)cc1,-7.54%
16,O=C(O)COc1ccccc1/C=N/NC(=O)CN1CCN(Cc2ccccc2Cl)CC1,-0.129%
17,O=C(c1cccc(S(=O)(=O)N2CCOCC2)c1)N(CCc1ccccc1)Cc1ccccc1,-55.4%
18,CCn1c(SCc2ccccc2)nnc1-c1ccc(S(=O)(=O)N2CCCCC2)cc1,-36.2%
19,CCOC(=O)N1CCC(N2Cc3cccc(C(=O)Nc4ccc(F)cc4)c3C2=O)CC1,-55.3%
20,CC1CCN(c2nc(-c3cccnc3)nc3scc(-c4ccccc4)c23)CC1,15.4%
21,CCC1Oc2ccc(C)cc2N(CC(=O)NCCCN2CCCCC2C)C1=O (centres unmarked),3.15%
22,N#CC(C#N)=Cc1cc2ccccc2nc1N1CCCCC1,2.22%
23,CCOc1ccc(-c2nc(CN3CCCC(C(=O)N4CCOCC4)C3)c(C)o2)cc1 (centres unmarked),-26.5%

row,SMILES,"hERG current change (%, negative = inhibition) at 10uM"
1,CCN1CCN(C(=S)Nc2ccc3nc(N4CCN(CC)CC4)cc(C)c3c2)CC1,-13.9%
2,CC(C)n1cc(CN2CCC(C(=O)Nc3ccc(Oc4ccccc4F)cc3)CC2)cn1,-76.1%
3,COC(=O)C(C)Oc1ccc2c(-c3cccc([N+](=O)[O-])c3)cc(=O)oc2c1 (centres unmarked),-25.8%
4,Nc1nc(Cl)cc(-c2ccccc2)n1,-4.54%
5,CCc1ccc2nc(SCC(=O)Nc3nnc(C)s3)c(C)cc2c1,16%
6,CCOc1cc(/C=C2\NC(=S)N(C)C2=O)ccc1OCc1ccc(C(=O)O)cc1,14.6%
7,CC1(C)Cc2sc3c(=O)[nH]c(=S)[nH]c3c2CO1,16.6%
8,CCN(Cc1ccccc1)S(=O)(=O)c1cc(C(=O)NCCCN(C)C)ccc1OC,-50.3%
9,O=C(NCCN1C(=O)S/C(=C\c2ccc(Cl)c(Cl)c2)C1=O)c1cnccn1,1.98%
10,S=C(NCCCN1CCOCC1)N1CCN(c2cccc(Cl)c2)CC1,-40.2%
11,Cc1nc(NCCCn2ccnc2)c2ccccc2n1.Cl,3.46%
12,CCCCc1cc(=O)oc2c(C)c(OCC(=O)N3CCC(C(N)=O)CC3)ccc12,-16.7%
13,COc1ccc2c(c1)OC[C@H]1[C@H]2N2C(=O)CN(Cc3ccco3)C(=O)[C@@]2(C)[C@H]1c1ccccc1,10.7%
14,Cn1c(C(O)c2ccc3c(c2)OCO3)nc2ccccc21 (centres unmarked),5.63%
15,CCCC(=O)Nc1nc2c(c(=O)[nH]1)CCCC2,10.2%
16,CCCC(C)NCC(=O)Nc1ccccc1-c1ccccc1.O=C(O)C(=O)O (centres unmarked),-21.5%
17,Cn1c(NCc2ccco2)nc2ccccc21,-10.2%
18,COc1ccc(/C=N\NC(=O)c2ccccc2)cc1COc1ccccc1,20.6%
19,O=C1c2ccccc2C(=O)N1c1ccc(S(=O)(=O)N2CCCCC2)cc1,15.4%
20,Cc1c(C(=O)N/N=C/c2ccc(N3CCOCC3)cc2)nc2ccccn12,-1.87%
21,COc1ccc(OC)c(-c2cc(C(=O)NCCN3CCOCC3)no2)c1,-5%
22,O=C(NCCCNC(=O)c1cnccn1)c1cccc(Cl)c1,-5.72%
23,O=C(c1ccc2c3c(cccc13)C(=O)N(O)C2=O)N1CCCCC1,12.4%

row,SMILES,"hERG current change (%, negative = inhibition) at 10uM"
1,CCC(=O)OC1(C)C(=O)C2=COC(c3ccc(OC)cc3)=CC2=C(Br)C1=O (centres unmarked),1.2%
2,CC(=O)CCc1ccc(OCC(O)CNC2CCCc3ccccc32)cc1.O=C(O)C(=O)O (centres unmarked),-49%
3,Cc1ccc2cc(C(c3nnnn3C3CCCC3)N(Cc3ccccc3)Cc3ccco3)c(=O)[nH]c2c1 (centres unmarked),10.7%
4,Cc1ccc(-c2ncccc2OC(=O)C23CC4CC(CC(C4)C2)C3)cc1.Cl,12%
5,O=c1cc(N2CCN(Cc3ccccc3)CC2)c(-c2ccccc2)n[nH]1,-1.87%
6,O=C(CCCSc1nc2ccccc2[nH]1)N1CCN(c2ccccc2)CC1,-60.2%
7,CCCCCn1c(=O)c(C(=O)NCc2ccccc2)c(O)c2ccccc21,15.2%
8,Cc1ccc2c(c1)c(/C=C/c1cc[n+](C)cc1)c(C)n2C.[I-],-10.9%
9,CCn1ncc(CN2CCN(Cc3cccc(OC)c3)C(CCO)C2)c1C (centres unmarked),7.07%
10,CCCCc1cc(=O)oc2cc(OCC(=O)N3C[C@H]4C[C@@H](C3)c3cccc(=O)n3C4)c(Cl)cc12,-62.5%
11,Cc1ccc(C)c(C2=CSC3=NS(=O)(=O)CCN23)c1,12.3%
12,COc1ccc(/C=N/NC(=O)c2cccnc2)cc1CN1CCN(c2ccc(F)cc2)CC1,-51%
13,O=C1c2ccccc2C(=O)N1CSc1nnc2c3ccccc3n(CCc3ccccc3)c2n1,14.4%
14,Fc1ccc(C2c3[nH]c4ccccc4c3CCN2CCCn2cccn2)cc1 (centres unmarked),-70.1%
15,CC(C)n1c(N2CCN(C(=O)Nc3ccccc3)CC2)nc2ccccc21,-14.6%
16,O=C(c1cccn2c(=O)c3cc4ccccc4cc3nc12)N1CCN(c2ccccc2)CC1,-7.73%
17,COc1ccc(OC)c2sc(N3CCN(C(=O)c4ccc([N+](=O)[O-])s4)CC3)nc12,-41.9%
18,CN1CCC(N(C)C(=O)c2cc(-c3ccccc3Cl)nc3ccccc23)CC1.Cl,-84.3%
19,COc1cc2c(cc1OC)C(c1ccc(Br)cc1)N(C(=O)c1ccccc1C(=O)O)CC2 (centres unmarked),9.72%
20,COc1ccc(-c2[nH]ncc2CNC(C)CCn2cccn2)c(F)c1 (centres unmarked),-15.4%
